Experimental data taken from PubChem BioAssay (NCATS).
Records with an inconclusive call do not appear. Calls of active or inactive are those of the source. Calls come from the whole dose curve; as a rule, active = well fitted inhibition curve with a large enough effect; inconclusive = small, poorly fitted or top-dose-only effect; inactive = flat fitted curve, though single readings scatter.

Experiment: BET inhibitor-based combinations targeting novel dependencies in MECOM-rearranged (r) AML: AML-191 cell line (AID 2202236; note: nearly all actives have a fitted effect of over 35% in size)
Settings: AML-191 viability, CellTiter-Glo luminescence, 48 h; series mostly up to 46 µM
Excerpt: Ecotropic viral insertion site 1 (EVI1) is located on chromosome 3q26.2 as part of the MECOM (MDS and EVI1 complex) locus. Under normal hematopoiesis, EVI1 is a regulator of hematopoietic stem cell maintenance and self-renewal and EVI1 levels decrease as the cells differentiate. In approximately 5-10% of de novo acute myeloid leukemia (AML) EVI1 is aberrantly expressed, including Chromosomal inv(3)(q21;q26.2) or t(3;3)(q21;q26.2) alterations (MECOM-r) that account for about 50% of AML with EVI1 overexpression 31. AMLs with high levels of EVI1 have a poor prognosis and an overall survival time averaging between 10-14 months. EVI1 overexpression confers resistance in leukemia cells, highlighting the need to develop new targeted therapies for EVI1 overexpressing AMLs.
Here, we performed an unbiased chemical drug screening by evaluating the single agent activity of a collection of 2,480 oncology-focused, approved and investigational drugs (NCATS Mechanism Interrogation Plates, MIPE v5.0) against a panel of seven AML cell lines. These included four MECOM-r cell-lines (AML-191, AML-194, UCSD-AML1 and HNT-34) and three non-MECOM-r AMLs (MV4-11, OCI-AML3 and SET-2). Exploiting the mechanistic redundancy built in the library, we identified target-level sensitivities in MECOM-r AML cells and relative activity as compared to other AML subtypes.
A collection of 2480 mechanistically annotated dugs (MIPE v5.0) was used to screen four 3q26.2 rearranged AML cell lines and three non-3q26.2 rearranged AML cell lines. This library purposely exploits redundancy by including multiple inhibitors of key onco-targets, while simultaneously encompassing mechanistic diversity, targeting more than 800 distinct mechanisms of action. Briefly, cells were seeded in 5 uL of growth media using a Multidrop Combi dispenser into 1536 well white polystyrene tissue culture treated plates (Corning) at a density of 500cells/well. For each cell-line, for each of the 2480 drugs in MIPE v5.0 library, an 11-point dose curve was generated via a 1536 pin-tool. Plates were incubated for 48 hr at standard incubator conditions, covered by a stainless steel gasketed lid to prevent evaporation. Cell viability was determined by luminescence based, Cell Titer Glo assay (Promega). In detail, 3 uL of Cell Titer Glo were added to each well and plates were incubated at room temperature for 15 min with a stainless-steel lid in place. Luminescence readings were taken using a Viewlux (PerkinElmer) with a 2 s exposure time per plate. Compound dose-response curves were normalized to DMSO and empty well controls on each plate. Quantitative drug activity data from dose-response curves was determined utilizing area Under the Curve (AUC) and Z-transformed AUC (Z-AUC, a mean-centering transformation applied to each individual cell-line screened).
Potency is the fitted concentration of half-maximal effect.

Row | Structure (SMILES) | Potency
1 | CN1C/C=C/CCOc2cccc(c2)-c2ccnc(n2)Nc2cccc(c2)C1 | 0.296 µM (active)
2 | CC[C@H](C)C(=O)O[C@H]1C[C@H](O)C=C2C=C[C@H](C)[C@H](CC[C@@H](O)C[C@@H](O)CC(=O)O)[C@H]21 | inactive
3 | COC(=O)Nc1nc2ccc(S(=O)c3ccccc3)cc2[nH]1 (stereo not given) | 6.61 µM (active)
4 | Fc1ccc(-c2csc3ncnc(NCc4ccc5c(c4)OCO5)c23)cc1 | 16.6 µM (active)
5 | O=c1[nH]c(=O)n([C@H]2C[C@H](O)[C@@H](CO)O2)cc1F | 0.263 µM (active)
6 | COc1cc(-c2cn(C)c(=O)c3cnccc23)cc(OC)c1CN(C)C | inactive
7 | COc1cc(/C=C/C(=O)CC(=O)/C=C/c2ccc(O)c(OC)c2)ccc1O | 16.6 µM (active)
8 | CN1CCC(c2c(O)cc(O)c3c(=O)cc(-c4ccccc4Cl)oc23)C1CO (stereo not given) | 0.662 µM (active)
9 | O=C(NC[C@H](O)CO)c1ccncc1Nc1ccc(I)cc1F | 0.525 µM (active)
10 | Cc1ccc2cc(-c3c(C)ccc(C(=O)c4c(-c5ccccc5)n(C)n(-c5ccccc5)c4=O)c3N)ccc2n1 | inactive
11 | Cc1ccc(Sc2ccccc2N2CCNCC2)c(C)c1 | 18.6 µM (active)
12 | CC(=O)CC(c1ccccc1)c1c(O)c2ccccc2oc1=O (stereo not given) | inactive
13 | N#Cc1cccnc1N1CCN(C(=O)c2cccc(Cc3n[nH]c(=O)c4ccccc34)c2)CC1 | 0.118 µM (active)
14 | COc1ccc2nc(S(=O)Cc3ncc(C)c(OC)c3C)[nH]c2c1 (stereo not given) | inactive
15 | Cc1c(-c2c(-c3ccc(F)o3)sc3ncnc(O[C@@H](Cc4ccccc4OCc4ccnn4CC(F)(F)F)C(=O)O)c23)ccc(OCCN2CCN(C)CC2)c1Cl | 5.25 µM (active)
16 | C[C@@H](OC[C@@]1(c2ccccc2)CC[C@]2(CCC(=O)N2)CN1)c1cc(C(F)(F)F)cc(C(F)(F)F)c1 | 18.6 µM (active)
17 | CC(C)Cc1ccc([C@@H](C)C(=O)NS(C)(=O)=O)cc1 | inactive
18 | C[C@@H](O)[C@@H](C)Oc1nc(Nc2ccc(S(=N)(=O)C3CC3)cc2)ncc1C(F)(F)F (stereo not given in full) | 18.6 µM (active)
19 | C[C@H]1[C@H](O)O[C@@H]2O[C@@]3(C)CC[C@H]4[C@H](C)CC[C@@H]1[C@@]24OO3 | 2.95 µM (active)
20 | C=CCN(/C=C1\C(=O)O[C@@H](COC)[C@]2(C)C1=C(O)C(=O)C1=C2[C@@H](OC(C)=O)C[C@]2(C)C(=O)CC[C@H]12)CC=C | 20.9 µM (active)

Row | Structure (SMILES) | Potency
21 | O=C(Nc1cccc(Nc2ncc(Br)c(NCCc3cnc[nH]3)n2)c1)N1CCCC1 | 5.25 µM (active)
22 | C[C@H]1O[C@@H](O[C@H]2[C@@H](O)C[C@H](O[C@H]3[C@@H](O)C[C@H](O[C@H]4CC[C@@]5(C)[C@H](CC[C@@H]6[C@@H]5C[C@@H](O)[C@]5(C)[C@@H](C7=CC(=O)OC7)CC[C@]65O)C4)O[C@@H]3C)O[C@@H]2C)C[C@H](O)[C@@H]1O | 0.132 µM (active)
23 | CCCc1nc(C)c2c(=O)[nH]c(-c3cc(S(=O)(=O)N4CCN(CC)CC4)ccc3OCC)nn12 | inactive
24 | CN(C)C[C@@H]1CCn2cc(c3ccccc32)C2=C(C(=O)NC2=O)c2cn(c3ccccc23)CCO1 | 7.42 µM (active)
25 | COc1cc(N2CCN(C)CC2)ccc1Nc1ncc2c(n1)N(C)c1ccccc1C(=O)N2 | 26.3 µM (active)
26 | COc1cc2c3c(n(CCCn4ccnc4)c(=O)c2cc1OC)-c1cc2c(cc1C3=O)OCO2 | 0.0332 µM (active)
27 | C=CC(=O)Nc1cc2c(Nc3ccc(F)c(Cl)c3)ncnc2cc1C#CC(C)(C)N1CCN(C)CC1 | 4.68 µM (active)
28 | O=C(O)CCNc1cc(N2CCc3ccccc3CC2)nc(-c2cccnc2)n1 | inactive
29 | COc1ncc(-c2ccc3nccc(-c4ccnnc4)c3c2)cc1NS(=O)(=O)c1ccc(F)cc1F | 0.209 µM (active)
30 | C[C@@H](Oc1ccc2[nH]nc(/C=C/c3cnn(CCO)c3)c2c1)c1c(Cl)cncc1Cl | 0.833 µM (active)
31 | CCOC(=O)N[C@@H]1CC[C@@H]2[C@@H](C1)C[C@H]1C(=O)O[C@H](C)[C@H]1[C@H]2/C=C/c1ccc(-c2cccc(F)c2)cn1 | inactive
32 | COc1cc2c(Oc3ccc4[nH]c(C)cc4c3F)ccnc2cc1OCC1(N)CC1 | 7.42 µM (active)
33 | C=CC(=O)Nc1ccc2ncnc(Nc3ccc(OCc4cccc(F)c4)c(Cl)c3)c2c1 | 7.42 µM (active)
34 | CN(C)C(=O)COC(=O)Cc1ccc(OC(=O)c2ccc(N=C(N)N)cc2)cc1 | inactive
35 | C[C@]12CC[C@H](O)CC1=CC[C@@H]1[C@@H]2CC[C@]2(C)C(c3cccnc3)=CC[C@@H]12 | inactive
36 | COC1CCC(N2C(=O)CNc3ncc(-c4ccc(C(C)(C)O)nc4)nc32)CC1 (stereo not given) | 5.9 µM (active)
37 | O=C1Nc2nc(-c3c(O)cccc3OCC3CC3)cc([C@@H]3CCCNC3)c2CO1 | 18.6 µM (active)
38 | CNC1CCCN(c2c(F)cc3c(=O)c(C(=O)O)cn(C4CC4)c3c2OC)C1 (stereo not given) | inactive
39 | CNS(=O)(=O)c1ccc2c(c1)/C(=C/c1[nH]c3c(c1CCCN1CCN(C)CC1)CCCC3)C(=O)N2 | 14.8 µM (active)
40 | COCc1c(-c2ccc(NC(=O)Nc3cc(C(F)(F)F)ccc3F)c(F)c2)c2c(N)ncnn2c1CN1CCOCC1 | 5.9 µM (active)
